Assay results from PubChem BioAssay AID1347416 (National Center for Advancing Translational Sciences (NCATS), 2020).
Screen size: about 4,100 compounds; about 1,600 (39%) were called active. Another 25% or so got no clear call; they are omitted. Calls follow the shape of the dose curve; as a rule, active = well fitted inhibition curve with a large enough effect; inconclusive = small, poorly fitted or top-dose-only effect; inactive = no such curve, though single readings can be large or run the other way. This is one part of the list.

Assay: qHTS Validation assay for Inhibitors of Plasmodium falciparum Dd2 growth in vitro; also: nearly all actives have a fitted effect of over 70% in size
Conditions: P. falciparum Dd2 in RBCs, SYBR Green growth, 72 h; series mostly up to 28.7 µM; activity change, negative = inhibition: at the top concentration
Procedure, shortened: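 P. falciparum Dd2-infected red blood cells (2.5% hematocrit, 0.3% parasitemia) grown 72 h at 37 °C under 5% O2 with compounds in a titration, 29 uM to 0.5 nM final. Growth read as SYBR Green-1 fluorescence after ~16 h lysis; artesunate 300 nM as positive control.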
% is scaled to controls: 0 for no effect and ±100 for the full control effect; potency is read from the fitted curve at half-maximal effect.

Potency, active:
Cc1ccc(Cl)cc1N1CCN(C(=O)c2cn(CC(C)C)c(=O)c3c2c2ccccc2n3C)CC1 3.35 µM, COc1cccc(C(=O)N2CCC(N3C[C@H](O)C[C@H]3C(=O)N3CC=C(c4ccccc4)CC3)CC2)c1 9.44 µM, CCOC(=O)c1c(C)oc2nc(C)nc(Nc3ccc(CC)cc3)c12 7.5 µM, Cc1cc(C)cc(C(=O)Nc2ccc3c(N4CCCC4)ncnc3c2)c1 2.37 µM, Cc1ccc(C(=O)N/N=C/c2ccc([N+](=O)[O-])s2)cc1 5.96 µM, CCc1cccc(-n2c(=O)c3cccnc3n2CC(=O)NCc2ccc(C)cc2)c1 1.68 µM, CN1C2CCC1/C(=C\c1ccccc1)C(=O)/C2=C\c1ccccc1 2.11 µM, O=C1COCC2(CN(Cc3ccsc3)C2)CN1Cc1cccc(OC(F)(F)F)c1 17.2 µM, CCC(C)N(CCNC(=O)c1ccc2c(c1)NC(=O)c1ccccc1S2)C1CCCCC1 (stereo not drawn) 13.3 µM, CCCn1c2c(c(=N)c3c1CCC3)CCCC2 10.6 µM, COc1cccc(CN2C(=O)OC3(CCN(Cc4ccccc4OC)CC3)C2(C)c2cccnc2)c1 (stereo not drawn) 4.73 µM, COc1ccccc1Cc1nc2ccccc2nc1SCC(=O)NCc1ccccc1Cl 2.11 µM, O=C(CN1CCN(C(=O)c2ccco2)CC1)Nc1cc(Cl)ccc1Cl 5.96 µM, O=C(Nc1nc(-c2ccccn2)cs1)Nc1ccc(F)cc1F 5.31 µM, N#Cc1cccc(C(=O)N2CCCN(Cc3ccncc3)C(c3ccccc3)CC(=O)NCC2)c1 (stereo not drawn) 7.5 µM, COc1ccc2nc(C)cc(NCc3cccc(C(F)(F)F)c3)c2c1 2.11 µM, COc1ccccc1NC(=O)N1CCOc2ccc(CN3CCc4ccccc4C3)cc2C1 2.37 µM, CC(C)(C)c1ccc(-c2noc(-c3ncn4c3COC(c3ccc(F)cc3)C4)n2)cc1 (stereo not drawn) 15 µM, COc1ccc(-c2cc(-c3cccc(NC(C)=O)c3)cn3cncc23)cn1 21.7 µM, O=C(Nc1cccnc1)c1cc(-c2cccnc2)nc2ccc(Br)cc12 2.66 µM, CCC(=O)N/C(N)=N/c1nc(C)c2cc(C)c(C)cc2n1 9.44 µM, CCOC(=O)c1nnn(-c2nonc2-n2cccc2)c1CN1CCC(C(=O)OCC)CC1 4.73 µM, CCC(=O)O[C@]1(C(=O)CCl)[C@@H](C)C[C@H]2[C@@H]3C[C@H](F)C4=CC(=O)C=C[C@]4(C)[C@@]3(F)[C@@H](O)C[C@@]21C 10.6 µM, COc1ccc(-c2cc(C[C@@H]3CC[C@H](O)[C@@H](CNCc4ccccc4OC)O3)no2)cc1 3.44 µM, COc1ccc2cc1Nc1ccc(cc1)C[C@H](NCc1ccc(C)o1)C(=O)N(C)[C@H](C(=O)NCCC(C)C)C2 5.96 µM, CN(C)c1cccc(Nc2cc3c(cn2)CN(Cc2ccccc2)CCN3)c1 13.7 µM, Cc1ccc(-c2nc(NC(=O)c3cc(C(C)(C)C)nn3C)sc2C)cc1Cl 10.6 µM, COc1cnc(-c2ccccn2)nc1Sc1c(Cl)cccc1Cl 2.99 µM, COc1cccc(NC(=O)N[C@H]2C[C@@H](c3nc(C)no3)N(C)C2)c1 17.2 µM, CCOC(=O)c1c(CN(C)C)oc2cc(CN(C)C)c(O)c(CSc3ccccc3)c12 0.596 µM, Cc1ccc(C)c(NC(=O)CN(C)C(=O)c2ccc(-c3ccc(Cl)cc3)o2)c1 4.73 µM, COc1cccc(NC(=O)CN(C)C(=O)c2oc3c(ccc4ccccc43)c2C)c1 0.75 µM, CC(O)CNCCNCc1c(OCc2ccccc2)ccc2ccccc12 (stereo not drawn) 8.41 µM, O=C(NC(=S)Nc1ccc(NC(=O)c2cccs2)cc1)c1ccco1 9.44 µM

Activity change, negative = inhibition, inactive:
CC1(COc2ccccc2)COc2ccc(C(=O)NCc3cnccn3)cc2N1 (stereo not drawn) 53.5% [at 43.1 µM], Cc1ccc(Cl)cc1NC(=O)CCn1cnc2ccccc2c1=O 35.2%, COc1cccc(N2C(=O)C(CC(=O)Nc3ccccc3)N(CCc3sccc3C)C2=O)c1 (stereo not drawn) 21.4%, Cc1nn(-c2ccccc2)nc1-c1nnc(-c2ccc(C(F)(F)F)cc2)o1 24.1%, CC(C)CCNC(=O)c1cnc2c(c1)N(C(=O)Cc1cn(C)c3ccccc13)CCC2 -13% [at 43.1 µM], CN(C1CCOCC1)C1CCN(C(=O)c2cccc(Cl)c2)CC1 -5.93%, Cc1nc(-c2c3n(c(=O)n(Cc4ccc(OC(F)(F)F)cc4)c2=O)CCCC3)no1 -13.9%, CCc1noc(-c2cn(C3CCN(C(=O)c4ccc(F)c(F)c4)CC3)nn2)n1 38.9%, CCCS(=O)(=O)NCCc1ncc(C)n1C(C)C -51.1%, COc1cccc([S+](=O)([O-])N2CCC3(CC2)C(=NC2CCCCC2)NC(=O)N3c2cc(F)cc(F)c2)c1 -28.1%, Cc1n[nH]c(=S)n(/N=C/c2cccs2)c1=O 16.4%, O=C(NCc1ccco1)C1CCc2sc(C(=O)N3CCCCCC3)cc2C1 (stereo not drawn) -4.94%, COc1cccc(S(=O)(=O)N2C[C@@H](Oc3ccccc3)C[C@@H]2C(=O)N2CCOCC2)c1 -1.89%, Cc1ccc(C)c(OC(=O)CSc2nnc(-c3cccs3)o2)c1 13%, COC(=O)c1ccc2c(=O)n(CCCCCC(=O)NCCc3ccccc3)c(=O)[nH]c2c1 3.51%, COc1cccc(-c2cc3c(=O)n(CCNC(=O)c4cccc5[nH]ccc45)ccn3n2)c1 -19.8%, Cc1cc(C)n2nc(C(=O)N3CCN4C(=O)CN(C)C(=O)C4C3)cc2n1 (stereo not drawn) 70.9%, CCc1ccc(CN(C(=O)c2cc3ccccc3oc2=O)C2CCS(=O)(=O)C2)cc1 (stereo not drawn) 4.23%, COc1cccc(NC(=O)CCSc2nc(-c3ccco3)cc(C(F)(F)F)n2)c1 0%, COc1cc2c(cc1OC)[C@H](C)N(C(=O)COc1ccccc1)CC2 -6.38%, COc1ccccc1C(=O)N1CC(CNC(=O)C2CC2)C2(C1)CN(c1ccccc1)C2 (stereo not drawn) 8.56% [at 43.1 µM], Cc1cc(Cl)ccc1NC(=O)N1C[C@H](c2nc(-c3cccnc3)no2)[C@@H](C)C1 -5.05%, O=C(CN1CCN(S(=O)(=O)c2cccs2)CC1)NCC1CCCCC1 7.52%, O=C(c1cccc(Cl)c1)N1CCC(c2nn(Cc3ccccc3)c(=O)[nH]2)CC1 20.2%
